# Where “and” joins values, the source holds several entries; their conditions need not be identical. Equal entries are not always repeated. Among all 360,000 compounds or so, about 2,400 (0.67%) were called active. This is one part of a sample in which actives are shown more often than they occur.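 Rule for the calls: active = compounds whose normalised, plate-corrected inhibition of enzyme fluorescence in the single-dose primary screen is 50% or more; inactive = the rest.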
# Target: Fatty acid synthase (Homo sapiens) (UniProt P49327)
# Sequence (P49327 whole entry, looked up, the tested form may be a part): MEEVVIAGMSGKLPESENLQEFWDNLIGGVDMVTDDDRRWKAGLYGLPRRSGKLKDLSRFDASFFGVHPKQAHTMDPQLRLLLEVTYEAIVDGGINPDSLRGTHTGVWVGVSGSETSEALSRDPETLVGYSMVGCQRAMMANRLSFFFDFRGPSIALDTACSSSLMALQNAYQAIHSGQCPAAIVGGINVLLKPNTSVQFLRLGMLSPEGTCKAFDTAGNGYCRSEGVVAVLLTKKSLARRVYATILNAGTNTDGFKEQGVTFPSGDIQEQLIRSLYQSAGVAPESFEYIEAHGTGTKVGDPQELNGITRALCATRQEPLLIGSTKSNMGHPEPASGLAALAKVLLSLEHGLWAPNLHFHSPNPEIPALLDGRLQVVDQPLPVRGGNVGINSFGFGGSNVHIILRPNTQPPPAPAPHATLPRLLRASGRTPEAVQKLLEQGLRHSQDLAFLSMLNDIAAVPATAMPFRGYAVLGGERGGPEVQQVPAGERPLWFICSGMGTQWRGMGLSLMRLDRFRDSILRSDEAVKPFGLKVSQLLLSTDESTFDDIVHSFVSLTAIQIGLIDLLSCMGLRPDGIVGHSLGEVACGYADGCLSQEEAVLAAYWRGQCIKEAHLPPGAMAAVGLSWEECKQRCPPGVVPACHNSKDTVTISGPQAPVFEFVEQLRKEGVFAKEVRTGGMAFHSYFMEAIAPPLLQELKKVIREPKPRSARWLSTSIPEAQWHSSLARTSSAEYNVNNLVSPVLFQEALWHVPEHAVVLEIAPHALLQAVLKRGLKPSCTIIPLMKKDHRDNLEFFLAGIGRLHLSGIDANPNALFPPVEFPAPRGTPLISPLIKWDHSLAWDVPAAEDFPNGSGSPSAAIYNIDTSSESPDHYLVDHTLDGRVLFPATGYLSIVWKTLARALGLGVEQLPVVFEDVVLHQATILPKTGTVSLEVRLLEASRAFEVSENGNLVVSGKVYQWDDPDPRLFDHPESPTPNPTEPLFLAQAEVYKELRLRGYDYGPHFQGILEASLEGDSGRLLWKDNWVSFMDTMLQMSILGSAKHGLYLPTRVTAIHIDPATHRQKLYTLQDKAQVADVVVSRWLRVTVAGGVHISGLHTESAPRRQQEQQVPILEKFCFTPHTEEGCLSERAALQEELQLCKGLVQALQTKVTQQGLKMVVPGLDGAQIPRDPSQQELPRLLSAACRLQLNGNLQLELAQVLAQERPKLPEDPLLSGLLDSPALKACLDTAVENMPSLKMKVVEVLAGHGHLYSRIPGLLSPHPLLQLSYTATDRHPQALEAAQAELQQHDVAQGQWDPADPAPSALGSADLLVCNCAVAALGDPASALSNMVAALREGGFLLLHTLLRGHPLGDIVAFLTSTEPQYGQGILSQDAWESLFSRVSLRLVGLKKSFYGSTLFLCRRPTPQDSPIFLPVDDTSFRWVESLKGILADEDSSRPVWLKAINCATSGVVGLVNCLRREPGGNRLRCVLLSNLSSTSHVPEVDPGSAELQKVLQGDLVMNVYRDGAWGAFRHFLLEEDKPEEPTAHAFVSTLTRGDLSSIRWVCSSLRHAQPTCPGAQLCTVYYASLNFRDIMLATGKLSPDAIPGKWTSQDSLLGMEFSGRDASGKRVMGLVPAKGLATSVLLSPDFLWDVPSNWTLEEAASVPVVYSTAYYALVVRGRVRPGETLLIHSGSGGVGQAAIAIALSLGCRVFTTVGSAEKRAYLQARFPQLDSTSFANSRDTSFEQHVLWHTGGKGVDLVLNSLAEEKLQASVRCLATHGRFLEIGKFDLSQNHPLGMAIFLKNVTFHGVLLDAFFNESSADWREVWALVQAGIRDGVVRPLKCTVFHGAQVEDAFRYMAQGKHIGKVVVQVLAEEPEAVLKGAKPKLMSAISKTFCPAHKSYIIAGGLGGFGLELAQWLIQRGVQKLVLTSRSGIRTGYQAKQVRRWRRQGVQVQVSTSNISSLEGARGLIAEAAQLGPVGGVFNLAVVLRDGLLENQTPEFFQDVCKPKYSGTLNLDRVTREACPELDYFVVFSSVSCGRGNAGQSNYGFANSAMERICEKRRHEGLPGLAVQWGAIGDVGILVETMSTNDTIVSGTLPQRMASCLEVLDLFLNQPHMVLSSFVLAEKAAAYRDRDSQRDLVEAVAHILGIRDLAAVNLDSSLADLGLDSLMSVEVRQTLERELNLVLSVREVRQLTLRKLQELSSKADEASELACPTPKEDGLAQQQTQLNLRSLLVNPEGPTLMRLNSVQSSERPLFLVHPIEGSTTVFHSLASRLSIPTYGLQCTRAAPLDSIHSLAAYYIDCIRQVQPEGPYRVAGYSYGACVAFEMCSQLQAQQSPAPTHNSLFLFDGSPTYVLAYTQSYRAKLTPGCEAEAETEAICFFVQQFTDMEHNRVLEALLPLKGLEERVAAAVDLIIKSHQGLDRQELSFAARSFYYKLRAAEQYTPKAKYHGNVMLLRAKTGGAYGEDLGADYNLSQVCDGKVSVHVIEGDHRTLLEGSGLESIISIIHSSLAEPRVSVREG
# Assay: FAS thioesterase domain inhibitors, primary screen, biochemical, fluorescence intensity, uHTS (AID 602261);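 note: 0% = DMSO with enzyme and 100% = substrate without enzyme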
# Conditions: recombinant FAS-TE, OMFH fluorogenic substrate, fluorescence endpoint; at 15 µM; active compounds read high
row,Compound,inhibition
1,CCOC(=O)C(C)n1cnc2c(nnn2-c2ccc(F)cc2)c1=O (configuration not stated),-7.4% (inactive)
2,Cc1nnc(-c2ccc(Oc3ccc(C)c(C)c3)c([N+](=O)[O-])c2)o1,21.4% (inactive)
3,COc1ccc(SCc2noc(C(=O)NCC3CCCO3)c2C(=O)O)cc1 (configuration not stated),-6.7% (inactive)
4,FC(F)(F)c1cccc(-c2cc3ccccc3nc2N2CCCC2)c1,18.4% (inactive)
5,CCOC(=O)CSC1=N/C(=C/c2ccc(-n3cncn3)cc2)C(=O)N1C(C)=O,-6.6% (inactive)
6,NC1=NC(=O)C2(COC(c3ccccc3Cl)OC2)S1 (configuration not stated),-3.8% (inactive)
7,COC(=O)[C@@H](NC(=O)NCc1cccc(OC)c1)C(C)C,-7.7% (inactive)
8,O=C(NCc1ccccc1)C1CCN(C(=O)Cc2ccccc2)CC1,-4.1% (inactive)
9,COc1ccccc1C(=O)N(C1=NC(C)CS1)c1ccc(Cl)cc1 (configuration not stated),6.9% (inactive)
10,O=C(CCl)N(Cc1cccc([N+](=O)[O-])c1)c1cccc(Cl)c1,15.2% (inactive)
11,C/C(=N/NC(=O)CC(=O)N/N=C(\C)c1ccc([N+](=O)[O-])cc1)c1ccc([N+](=O)[O-])cc1,36% (inactive)
12,O=C(c1ccco1)N1CCN=C1SCc1cccc(Cl)c1,5.3% (inactive)
13,Cc1cccc(OCC(=O)OCC(=O)Nc2ccc(Cl)cn2)c1,-6.1% (inactive)
14,O=C(Nc1ccc(C(F)(F)F)cc1)c1cccc(-n2cnnn2)c1,64.5% (active)
15,O=[N+]([O-])c1ccc(NS(=O)(=O)c2ccccc2)c(Cl)c1,-7% (inactive)
16,COc1ccc(C2=NN(C(=O)c3ccccc3C(=O)O)C(c3ccccc3O)C2)cc1 (configuration not stated),-6.4% (inactive)
17,CC(NS(=O)(=O)c1ccc(Cl)cc1)C(=O)Nc1ccc2c(c1)OCCO2 (configuration not stated),-2.1% (inactive)
18,OC(CN1C2=NCCCN2c2ccccc21)c1ccc(Br)cc1 (configuration not stated),-4.6% (inactive)
19,Cc1ccc(NC(=O)N2CCSc3ccccc32)cc1,3.8% (inactive)
20,Cc1ccnc(NC(=O)c2ccc(Cl)c([N+](=O)[O-])c2)c1,23.1% (inactive)
21,Cc1cccc(N2CCN(C(=O)c3cc4c(=O)[nH]c5ccccc5c4n3C)CC2)c1C,5% (inactive)
22,COc1cc(S(=O)(=O)N2CCOCC2)ccc1NC(=O)COc1ccc(N(C)S(=O)(=O)c2ccc(C)cc2)cc1,76.5% (active)

row,Compound,inhibition
1,Cc1ccc(Nc2cc(C)nc3c(C)ccc([N+](=O)[O-])c23)cc1,25% (inactive)
2,O=C(Nc1ccc(S(=O)(=O)N2CCOCC2)cc1)C1CCN(S(=O)(=O)c2ccc(Cl)cc2)CC1,28.3% (inactive)
3,CCOCCCN(C)C1CCN(C(=O)c2oc3ccccc3c2NC(=O)COc2cccc(C)c2)CC1,1.2% (inactive)
4,O=C(NCC1CCCCC1)c1cc(S(=O)(=O)N2CCCCC2)ccc1N1CCOCC1,3.8% (inactive)
5,CN1CCN(Cc2nc3c(c(=O)n(C)c(=O)n3C)n2Cc2cccc3ccccc23)CC1,17.2% (inactive)
6,CC(C)C[C@@H]1Cc2[nH][nH]c(=O)c2[C@H](CCc2ccccc2)O1,-59.6% (inactive)
7,CC(=O)c1sc(N/N=C/c2ccc(C(C)C)cc2)nc1C,58.4% (active)
8,O=C(c1cccc(Cl)c1)N1CCN(Cc2ccccc2)CC1,-4.7% (inactive)
9,COc1ccc2c(CC(=O)NNC(=O)c3ccccc3F)coc2c1,-5% (inactive)
10,O=C(NCCN1CCOC1=O)C1CCC(=O)N(CCc2ccc(Cl)cc2)C1 (configuration not stated),0.7% (inactive)
11,O=C1OCCN1C(=O)[C@H]1[C@H](c2ccc(Cl)cc2)C(c2cccc(Cl)c2)=NN1c1ccc(Br)cc1,67.3% (active)
12,COC(=O)c1c(NC(=O)CN2CCN(S(=O)(=O)c3ccccc3[N+](=O)[O-])CC2)sc2c1CCC(C)C2 (configuration not stated),38.1% (inactive)
13,CCN1CCN(C(=O)/C=C\C(=O)O)CC1,-3% (inactive)
14,COC(=O)c1cc(Oc2ccc(S(=O)(=O)N3CCOCC3)cc2[N+](=O)[O-])cc(C(=O)OC)c1,38.3% (inactive)
15,CCOC(=O)C1=CN(Cc2ccc(Br)cc2)S(=O)(=O)NC1C (configuration not stated),9.4% (inactive)
16,CCC(CC)COC(=O)C1=C(C)NC(=O)NC1c1ccc([N+](=O)[O-])cc1 (configuration not stated),71.6% (active)
17,CC(C)[C@@H]1COC(c2cccc(C3=N[C@H](C(C)C)CO3)c2)=N1,1.1% (inactive)
18,CN1C(C(=O)NCc2ccco2)CC2Cn3c(nc4ccccc43)C21 (configuration not stated),-11.9% (inactive)
19,COc1cccc(NC(=S)N(Cc2ccc(C)cc2)Cc2ccccn2)c1,5.4% (inactive)
20,O=C(Nc1cccc(S(=O)(=O)Nc2ccc(Cl)cc2)c1)c1ccc2c(c1)OCCO2,54% (active)
21,CCC(C)N(C(=O)CSc1ncnc2c1cnn2-c1ccccc1)C1CCS(=O)(=O)C1 (configuration not stated),22.1% (inactive)
22,O=C1[C@H]2[C@@H](c3ccc(F)cc3)N3C(=O)N(c4ccc(C(F)(F)F)cc4)C(=O)[C@@]3(Cc3ccccc3)[C@H]2C(=O)N1C1CCCCC1,91.3% (active)

row,Compound,inhibition
1,Cc1noc(C)c1NC(=O)Nc1ccc2c(c1)C(=O)N([C@H](C)CO)C[C@H](C)[C@@H](CN(C)C(=O)Nc1ccccc1)O2,-5.3% (inactive)
2,Cc1ccc(NC(=O)C(=O)NCC2CCN(C(=O)c3cccc([N+](=O)[O-])c3)CC2)cc1,0.8% (inactive)
3,Cc1ccc(NC(=O)c2nc[nH]c2C(=O)N[C@@H](CCCCNC(=O)OC(C)(C)C)C(=O)OC(C)(C)C)cc1,75.3% (active)
4,COc1ccc(S(=O)(=O)N(CCCN2CCCC2=O)Cc2cc3c(C)ccc(C)c3[nH]c2=O)cc1,-3% (inactive)
5,CCn1c(SCC(=O)Nc2cccc(F)c2)nnc1-c1cc2cc(Br)ccc2o1,-5.5% (inactive)
6,Cc1cc(Nc2cccc(F)c2)n2ncnc2n1,-2.8% (inactive)
7,CCOC(=O)N1CCN(Cc2nc3c(c(=O)n(C)c(=O)n3C)n2Cc2ccccc2)CC1,4% (inactive)
8,CCOc1ccc2[nH]c(=S)sc2c1,-1.4% (inactive)
9,COc1cc(-c2noc(C3CCCN(S(=O)(=O)c4cccc(Cl)c4)C3)n2)cc(OC)c1OC (configuration not stated),50.7% (active)
10,CCCCOC(=O)NCN1C(=O)C2C3C=CC(C3)C2C1=O (configuration not stated),-2.4% (inactive)
11,COc1ccccc1CNS(=O)(=O)CC12CCC(CC1=O)C2(C)C (configuration not stated),2.9% (inactive)
12,CCC(C)(C)NC(=O)c1cc([N+](=O)[O-])ccc1N1CCCCC1,9.2% (inactive)
13,O=C(N/N=C/c1cc([N+](=O)[O-])ccc1O)/C(=C\c1cccs1)NC(=O)c1ccccc1,56.5% (active)
14,CCN(CC)C(CNC(=O)CSc1nnnn1-c1cccc(F)c1)c1ccco1 (configuration not stated),-1.2% (inactive)
15,O=C(Oc1cccc(N2C(=O)C3C4c5ccccc5C(c5ccccc54)C3C2=O)c1)c1ccco1 (configuration not stated),64.1% (active)
16,Oc1c(Br)cc(/C=N/NC(=S)NCC2CCCO2)cc1Br (configuration not stated),-3.3% (inactive)
17,CNC(=O)/C(=C\C=C\c1ccccc1)NC(=O)c1ccc([N+](=O)[O-])cc1,88.8% (active)
18,CCOc1ccc(Nc2nc(Cl)nc(N3CCN(c4ccc(OC)cc4)CC3)n2)cc1,57.9% (active)
19,COc1ccc(-c2cc(NC=O)c3ncc(-c4ccccc4)n3c2)cc1OC,28.3% (inactive)
20,Cc1ccc(S(=O)(=O)NCC(=O)N(CC(=O)NCC2CCCO2)c2cccc(F)c2)cc1 (configuration not stated),-4.4% (inactive)
21,CCCNC(=O)COc1coc(CN2CCN(Cc3ccccc3)CC2)cc1=O,-9.4% (inactive)
22,O=[N+]([O-])c1ccc(CN2CC(N3CCC(c4ccccc4)CC3)CS2(=O)=O)cc1 (configuration not stated),69.8% (active)

row,Compound,inhibition
1,COC(=O)c1sc2[nH]c(=S)n(N)c(=O)c2c1C,-6.3% (inactive)
2,Cc1ccc(Oc2cc(NC(=O)CCCn3nc(C)c([N+](=O)[O-])c3C)cc([N+](=O)[O-])c2)cc1,30.9% (inactive)
3,CC1(c2cccc(N)c2)OCCO1,-9.3% (inactive)
4,COc1ccc(CN(C(=O)CSc2nnc(-c3ccc(OC)c(OC)c3)o2)c2ccc(F)cc2)cc1,45.7% (inactive)
5,COC(=O)[C@@H]1CC(O)CN1C(=O)C12CC3CC(CC(C3)C1)C2 (some centres not stated),-6.7% (inactive)
6,CCN(C(=O)CSc1ncnc2c1cnn2-c1ccccc1)C1CCS(=O)(=O)C1 (configuration not stated),57.4% (active)
7,CC(c1ccco1)N(C(=O)COc1ccccc1[N+](=O)[O-])c1ccccn1 (configuration not stated),6.4% (inactive)
8,O=C(COC(=O)Cc1ccc([N+](=O)[O-])cc1)NC1CCCCCC1,22.7% (inactive)
9,O=C(O)c1ccc(COc2c(F)c(F)cc(F)c2F)o1,-6.9% (inactive)
10,CCOC(=O)c1nnn2c1nc(N1CCN(c3ccccc3)CC1)c1ccccc12,19.9% (inactive)
11,Cc1ccc([C@@H]2CC(=O)[C@@H]3CN(S(=O)(=O)c4ccc(C)cc4)[C@H](c4ccccc4F)C[C@@H]3N2S(=O)(=O)c2ccc(Cl)cc2)cc1,12.3% (inactive)
12,Cc1cccc(N(CC(=O)N2CCCC2)S(C)(=O)=O)c1C,-4.4% (inactive)
13,CC(=O)Nc1ccc2c3c(ccc([N+](=O)[O-])c13)CC2,-4% (inactive)
14,COc1ccc(-c2nc3cnccn3c2NC2CCCCC2)cc1-c1cccc(Cl)c1,32.3% (inactive) and 25.3% (inactive)
15,O=C(N=C1SC2CS(=O)(=O)CC2N1c1ccccc1)c1ccccc1 (configuration not stated),8.4% (inactive)
16,COc1cccc(-c2noc(C3CCCN(C(=O)c4ccc(F)cc4)C3)n2)c1 (configuration not stated),-3.3% (inactive)
17,O=C(COC(=O)c1ccccc1Cl)NC1CCCCCCC1,8.2% (inactive)
18,CC(C)Oc1ccc(CN2CCC2(C)C(=O)NCc2ccc(C(F)(F)F)cc2)cc1 (configuration not stated),34.4% (inactive)
19,C[n+]1cc(-c2ccccc2)oc1-c1ccccc1,-4.9% (inactive)
20,Cc1cccc(NC(=O)CSc2nc3c(c(=O)[nH]2)CCC3)c1C,-9.1% (inactive)
21,CCOC(=O)c1ccc(NC(=O)c2nc[nH]c2C(=O)N[C@@H](CCCCNC(=O)OC(C)(C)C)C(=O)OC(C)(C)C)cc1,85.2% (active)
